# Experimental data: PubChem BioAssay (Tox21)
# Records with an inconclusive call do not appear. Entries that show only a call come without a potency. The source made the active and inactive calls. Unless noted, calls come from the whole dose curve; as a rule, active = well fitted curve in the direction sought with a large enough effect in the repeat runs; inconclusive = weak or mixed curves; inactive = no such curve, though single readings can be large; an effect the other way counts as inactive or inconclusive.
# How the values were obtained:
# [1] = qHTS assay to identify small molecule antagonists of the glucocorticoid receptor (GR) signaling pathway - cell viability counter screen (AID 720693); note: nearly all actives have a fitted effect of over 55% in size; note: potency is the fitted concentration of half-maximal effect
# [2] = qHTS assay for identifying genotoxic compounds that show differential cytotoxicity against isogenic chicken DT40 cell lines with known DNA damage response pathways - wild type cell line (AID 743012); note: nearly all actives have a fitted effect of over 60% in size; note: potency is the fitted concentration of half-maximal effect
# Outline: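 Viability of DNA repair-proficient chicken DT40 cells was assessed by CellTiter-Glo luminescence following 40 h compound exposure at 37 C/5% CO2.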
# [3] = qHTS assay for identifying genotoxic compounds that show differential cytotoxicity against isogenic chicken DT40 cell lines with known DNA damage response pathways - Rev3 mutant cell line (AID 743014); note: nearly all actives have a fitted effect of over 55% in size; note: potency is the fitted concentration of half-maximal effect
# [4] = qHTS assay for identifying genotoxic compounds that show differential cytotoxicity against isogenic chicken DT40 cell lines with known DNA damage response pathways - Rad54/Ku70 mutant cell line (AID 743015); note: nearly all actives have a fitted effect of over 60% in size; note: potency is the fitted concentration of half-maximal effect
# [5] = qHTS assay to identify small molecule antagonists of the androgen receptor (AR) signaling pathway - cell viability counter screen (AID 743033; note: nearly all actives have a fitted effect of over 45% in size; note: potency is the fitted concentration of half-maximal effect)
# [6] = qHTS assay to identify small molecule antagonists of the androgen receptor (AR) signaling pathway using the MDA cell line - cell viability counter screen (AID 743041; note: nearly all actives have a fitted effect of over 45% in size; note: potency is the fitted concentration of half-maximal effect)
# Outline: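 In this qHTS counter assay, fluorescence intensity after CellTiter-Fluor addition indicated viability of MDA-kb2 AR-luc cells given compounds and R1881 for 16 h at 37C.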
# [7] = target: Androgen receptor (Homo sapiens) (UniProt P10275); experiment: qHTS assay to identify small molecule agonists of the androgen receptor (AR) signaling pathway (AID 743036; active = well fitted activation curve with a large enough effect in the signal ratio in the repeat runs, with a control signal flat, not every such curve was filed as active; the % refers to the signal ratio)
# Chain of Androgen receptor (Homo sapiens) (P10275 whole entry, looked up): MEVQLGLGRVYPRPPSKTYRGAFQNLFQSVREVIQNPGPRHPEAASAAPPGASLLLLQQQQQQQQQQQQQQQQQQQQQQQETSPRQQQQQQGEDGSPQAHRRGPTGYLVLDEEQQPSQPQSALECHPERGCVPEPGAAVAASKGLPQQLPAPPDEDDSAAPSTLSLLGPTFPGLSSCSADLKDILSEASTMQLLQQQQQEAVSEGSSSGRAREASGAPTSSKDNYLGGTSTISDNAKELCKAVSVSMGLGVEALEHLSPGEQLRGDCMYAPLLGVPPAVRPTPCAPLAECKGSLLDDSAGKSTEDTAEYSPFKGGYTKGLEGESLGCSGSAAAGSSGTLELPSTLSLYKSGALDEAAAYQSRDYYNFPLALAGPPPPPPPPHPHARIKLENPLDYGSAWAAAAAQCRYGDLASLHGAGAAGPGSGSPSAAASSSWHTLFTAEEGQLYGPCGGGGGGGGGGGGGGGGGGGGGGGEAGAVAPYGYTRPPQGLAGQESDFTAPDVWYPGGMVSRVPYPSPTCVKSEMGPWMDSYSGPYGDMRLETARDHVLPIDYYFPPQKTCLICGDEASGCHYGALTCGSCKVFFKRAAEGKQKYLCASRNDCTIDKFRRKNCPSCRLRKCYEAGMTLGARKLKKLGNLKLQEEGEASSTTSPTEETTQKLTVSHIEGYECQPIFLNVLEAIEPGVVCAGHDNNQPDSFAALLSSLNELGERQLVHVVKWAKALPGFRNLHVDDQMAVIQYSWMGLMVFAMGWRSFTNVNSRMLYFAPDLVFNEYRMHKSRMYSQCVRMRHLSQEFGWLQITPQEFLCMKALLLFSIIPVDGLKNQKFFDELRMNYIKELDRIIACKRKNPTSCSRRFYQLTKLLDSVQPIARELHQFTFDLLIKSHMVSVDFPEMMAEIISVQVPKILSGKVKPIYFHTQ
# Outline: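 Following a 4 h settling period, AR-UAS-bla HEK293 cells were dosed with compounds for 16 h at 37C. A 2 h room-temperature incubation with LiveBLAzer B/G FRET substrate preceded the fluorescence measurement.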
# [8] = target: Androgen receptor (Homo sapiens) (UniProt P10275); experiment: qHTS assay to identify small molecule agonists of the androgen receptor (AR) signaling pathway using the MDA cell line (AID 743040; note: nearly all actives have a fitted effect of over 20% in size)
# Outline: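 Cell-based luciferase reporter: MDA-kb2, MMTV promoter (AR + GR response elements). 16 h compound exposure at 37C; ONE-Glo, 30 min RT, luminescence.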
# [9] = target: Androgen receptor (Homo sapiens) (UniProt P10275); experiment: qHTS assay to identify small molecule antagonists of the androgen receptor (AR) signaling pathway (AID 743035; active = well fitted inhibition curve with a large enough effect in the signal ratio in the repeat runs, not every such curve was filed as active; the % refers to the signal ratio; note: potency is the fitted concentration of half-maximal effect)
# Outline: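 Reporter HEK293 cells were exposed to compounds and R1881 overnight (16 h, 37C); beta-lactamase activity was then quantified by FRET fluorescence.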
# [10] = target: Androgen receptor (Homo sapiens) (UniProt P10275); experiment: qHTS assay to identify small molecule antagonists of the androgen receptor (AR) signaling pathway using the MDA cell line (AID 743042; note: nearly all actives have a fitted effect of over 55% in size; note: potency is the fitted concentration of half-maximal effect)
# Outline: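 MDA-kb2 cells (human breast carcinoma, stably carrying an MMTV-luciferase reporter responsive to AR and GR) were plated at 3,000 cells/well and preincubated 5 hr at 37C, then given compound plus R1881 agonist for 16 h. ONE-Glo luminescence was read.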
Compound,Potency [1],Potency [2],Potency [3],Potency [4],Potency [5],Potency [6],Potency [7],Potency [8],Potency [9],Potency [10]
O=P(O)(O)C(O)(Cc1cnc2ccccn12)P(=O)(O)O,inactive,inactive,inactive,inactive,inactive,inactive,–,–,–,–
Cn1c(O)c(N=NC(N)=S)c2ccccc21,inactive,5.31 µM (active),10.6 µM (active),8.41 µM (active),2.68 µM (active),inactive,–,–,–,–
CCCCCCCCCCCCCCCCCC(=O)OCCO,inactive,inactive,inactive,inactive,inactive,inactive,–,–,–,–
CCCC(CCC)C(N)=O,inactive,inactive,inactive,inactive,inactive,inactive,–,–,–,–
Cc1c(N)nc(C(CC(N)=O)NCC(N)C(N)=O)nc1C(=O)NC(C(=O)NC(C)C(O)C(C)C(=O)NC(C(=O)NCCc1nc(-c2nc(C(=O)NCCCN[C@@H](C)c3ccccc3)cs2)cs1)C(C)O)C(O[C@@H]1O[C@@H](CO)[C@@H](O)[C@H](O)[C@@H]1O[C@H]1O[C@H](CO)[C@@H](O)[C@H](OC(N)=O)[C@@H]1O)c1cnc[nH]1 (stereo not given in full),inactive,1.19 µM (active),0.944 µM (active),0.0531 µM (active),inactive,inactive,–,–,–,–
N[C@H](CC(=O)O)C(=O)O,inactive,inactive,inactive,inactive,inactive,inactive,–,–,–,–
CN[C@@H]1[C@@H](O)[C@@H](O[C@@H]2[C@@H](O)[C@H](O[C@H]3O[C@H](CN)[C@@H](O)[C@H](O)[C@H]3O)[C@@H](N)C[C@H]2NC(=O)C(O)CN)OC[C@]1(C)O (stereo not given in full),inactive,inactive,inactive,inactive,inactive,inactive,–,–,–,–
CC(=O)N=c1sc(S(N)(=O)=O)nn1C,inactive,inactive,inactive,inactive,inactive,inactive,–,–,–,–
CC(=O)OC[C@H]1O[C@@H](O[C@H]2[C@H](O)[C@@H](OC(=O)c3ccccc3C(=O)O)[C@H](O)O[C@@H]2COC(C)=O)[C@H](O)[C@@H](OC(=O)c2ccccc2C(=O)O)[C@@H]1O,inactive,inactive,inactive,inactive,inactive,inactive,–,–,–,–
CC(C(=O)O)c1ccc(C2CCCCC2)c2ccccc12 (stereo not given),inactive,inactive,inactive,inactive,inactive,inactive,–,–,–,–
CCC[C@@]1(CCc2ccccc2)CC(O)=C([C@H](CC)c2cccc(NS(=O)(=O)c3ccc(C(F)(F)F)cn3)c2)C(=O)O1,inactive,inactive,inactive,inactive,inactive,inactive,–,–,–,–
OC[C@H]1O[C@@H](n2cnc3c2NC=NC[C@H]3O)C[C@@H]1O,inactive,inactive,inactive,inactive,inactive,inactive,–,–,–,–
C[C@H](CSC(=O)c1ccccc1)C(=O)N1C[C@@H](Sc2ccccc2)C[C@H]1C(=O)O,inactive,inactive,inactive,inactive,inactive,inactive,–,–,–,–
CC1CCC(NC(=O)N(CCCl)N=O)CC1 (stereo not given),inactive,inactive,inactive,inactive,inactive,inactive,–,–,–,–
CCOC(=O)CN[C@@H](C(=O)N1CC[C@H]1C(=O)NCc1ccc(/C(N)=N/O)cc1)C1CCCCC1,inactive,inactive,inactive,inactive,inactive,inactive,–,–,–,–
CC(C)C[C@H](NC(=O)[C@@H](Cc1c[nH]c2ccccc12)NC(=O)[C@H](Cc1ccc(O)cc1)NC(=O)[C@H](CO)NC(=O)[C@H](Cc1c[nH]c2ccccc12)NC(=O)[C@H](Cc1cnc[nH]1)NC(=O)[C@@H]1CCC(=O)N1)C(=O)N[C@@H](CCCN=C(N)N)C(=O)N1CCC[C@@H]1C(=O)NCC(N)=O,inactive,inactive,inactive,inactive,inactive,inactive,–,–,–,–
O=[n+]1ccn([O-])c2ccccc21,inactive,inactive,inactive,inactive,inactive,inactive,–,–,–,–
CC(=O)N[C@@H](CC(=O)N[C@@H](CCC(=O)O)C(=O)O)C(=O)O,inactive,inactive,inactive,inactive,inactive,inactive,–,–,–,–
COc1cc2[nH]c(C)c(CCN3CCN(c4ccccc4)CC3)c2cc1OC,inactive,18.8 µM (active),26.6 µM (active),29.8 µM (active),inactive,inactive,–,–,–,–
COc1ccc(/C=C/C(=O)OCCC(C)C)cc1,inactive,inactive,inactive,inactive,inactive,inactive,–,–,–,–
CC1(O)CCC(C(C)(C)O)CC1 (stereo not given),inactive,inactive,inactive,inactive,inactive,inactive,–,–,–,–
CCCCCCCCCCCCCCCC(=O)OCCC1CCN(CCCN2c3ccccc3Sc3ccc(S(=O)(=O)N(C)C)cc32)CC1,inactive,inactive,inactive,inactive,inactive,inactive,–,–,–,–

Compound,Potency [1],Potency [2],Potency [3],Potency [4],Potency [5],Potency [6],Potency [7],Potency [8],Potency [9],Potency [10]
Cc1c(Cl)cccc1Nc1ncccc1C(=O)O,inactive,inactive,inactive,inactive,inactive,inactive,–,–,–,–
CCCCC[C@H](O)/C=C/[C@@H]1[C@H]2C/C(=C/CCCC(=O)O)O[C@H]2C[C@H]1O,inactive,inactive,inactive,inactive,inactive,inactive,–,–,–,–
C=CCSSSCC=C,inactive,inactive,inactive,inactive,inactive,inactive,–,–,–,–
CN1CCC(CN2c3ccccc3Sc3ccccc32)C1 (stereo not given),inactive,5.96 µM (active),4.22 µM (active),5.96 µM (active),–,inactive,inactive,inactive,–,–
CC(O)[C@@H]1NC(=O)[C@H](Cc2ccccc2)NC(=O)[C@H](C(C)O)NC(=O)[C@H](CCCCN)NC(=O)[C@H](Cc2c[nH]c3ccccc23)NC(=O)[C@H](Cc2ccccc2)NC(=O)[C@H](Cc2ccccc2)NC(=O)[C@H](CC(N)=O)NC(=O)[C@H](CCCCN)NC(=O)[C@@H](NC(=O)CNC(=O)[C@H](C)N)CSSC[C@@H](C(=O)O)NC(=O)[C@H](CO)NC1=O (stereo not given in full),inactive,inactive,inactive,inactive,inactive,inactive,–,–,–,–
CC(C)CCC[C@@H](C)[C@H]1CC(=O)C2=C3CC[C@H]4C[C@@H](O)CC[C@]4(C)[C@H]3CC[C@@]21C,inactive,0.596 µM (active),0.298 µM (active),0.841 µM (active),–,inactive,inactive,inactive,inactive,inactive
CC1(S(=O)(=O)O)CC(=O)c2ccccc2C1=O (stereo not given),inactive,9.44 µM (active),11.9 µM (active),11.9 µM (active),–,–,–,inactive,–,29.8 µM (active)
[O]=[Bi][O][Bi]=[O],inactive,inactive,inactive,inactive,–,inactive,inactive,inactive,inactive,inactive
C=C(NC(=O)C(=C)NC(=O)c1csc(C2=N[C@@H]3c4csc(n4)[C@H]4NC(=O)c5csc(n5)[C@H]([C@](C)(O)[C@@H](C)O)NC(=O)[C@H]5CSC(=N5)C(=CC)NC(=O)C([C@@H](C)O)NC(=O)c5csc(n5)[C@]3(CC2)NC(=O)[C@H](C)NC(=O)C(=C)NC(=O)[C@H](C)NC(=O)C([C@@H](C)CC)NC2C=Cc3c([C@H](C)O)cc(nc3C2O)C(=O)O[C@@H]4C)n1)C(N)=O (stereo not given in full),inactive,2.54 µM (active),3.2 µM (active),4.03 µM (active),–,–,–,inactive,–,–
COc1cc(-c2ccc(-[n+]3nc(-c4ccccc4)nn3-c3ccc([N+](=O)[O-])cc3)c(OC)c2)ccc1-[n+]1nc(-c2ccccc2)nn1-c1ccc([N+](=O)[O-])cc1,19 µM (active),5.96 µM (active),7.5 µM (active),5.31 µM (active),–,–,–,inactive,–,29.8 µM (active)
CC(C)(C)NCC(O)c1ccc(O)c(CO)n1 (stereo not given),inactive,inactive,inactive,inactive,inactive,inactive,–,–,–,–
CCCC(=O)O[C@]1(C(=O)COC(C)=O)CC[C@H]2[C@@H]3C[C@H](F)C4=CC(=O)C=C[C@]4(C)[C@@]3(F)[C@@H](O)C[C@@]21C,inactive,26.6 µM (active),29.8 µM (active),29.8 µM (active),inactive,inactive,–,–,–,–
O=C(O)c1cccc(/C=C2/C[C@@H]3[C@@H](/C=C/[C@@H](O)C4CCCCC4)[C@H](O)C[C@@H]3O2)c1,inactive,inactive,inactive,inactive,–,inactive,–,inactive,inactive,inactive
COc1ccc(C2NC(=S)N3C(c4ccc(OC)c(OC)c4)NC(=S)N23)cc1OC (stereo not given),inactive,0.0067 µM (active),0.0106 µM (active),0.0106 µM (active),–,0.15 µM (active),–,inactive,–,0.075 µM (active)
CN1CCN(C2=Nc3ccccc3Cc3ccccc32)CC1,inactive,26.6 µM (active),23.7 µM (active),29.8 µM (active),inactive,inactive,–,–,–,–
CN(C)c1ccc(C(=C2C=CC(=[N+](C)C)C=C2)c2c(O)c(S(=O)(=O)[O-])cc3cc(S(=O)(=O)O)ccc23)cc1,inactive,11.9 µM (active),10.6 µM (active),13.3 µM (active),–,–,inactive,inactive,inactive,11.9 µM (active)
CCCCCCCCCCCCCCCCCCCCCC(=O)Nc1ccn([C@@H]2O[C@H](CO)[C@@H](O)[C@@H]2O)c(=O)n1,inactive,18.8 µM (active),23.7 µM (active),26.6 µM (active),–,inactive,inactive,inactive,–,inactive
CC(C)CCCC(C)NC(C)C (stereo not given),inactive,inactive,inactive,inactive,–,inactive,inactive,inactive,inactive,inactive
NC(=S)N=Nc1ccc(NN=C(N)N)cc1,inactive,2.66 µM (active),5.96 µM (active),5.31 µM (active),–,26.6 µM (active),inactive,inactive,–,29.8 µM (active)
CCN(CC)CCOc1ccc2nc(N(C)C)sc2c1,inactive,1.19 µM (active),1.68 µM (active),2.11 µM (active),inactive,inactive,–,–,–,–
O=C1C(=O)c2ncccc2-c2cccnc21,inactive,5.96 µM (active),8.41 µM (active),4.22 µM (active),–,inactive,–,inactive,23.9 µM (active),inactive
C[C@H](CCCC(C)(C)O)[C@H]1CC[C@H]2[C@@H]3CC=C4C[C@@H](O)CC[C@]4(C)[C@H]3CC[C@]12C,inactive,1.68 µM (active),0.211 µM (active),10.6 µM (active),–,inactive,–,inactive,–,inactive
